Reference: PubChem BioAssay (NCATS)
Several values for one entry are separate records, joined by “and”; a condition that tells them apart may be missing. Equal values may be shown once. Results filed as inconclusive are left out. Where a call stands in place of a potency, no number is given. Activity calls are given as the source filed them. Unless noted, calls come from the whole dose curve; as a rule, active = well fitted curve in the direction sought with a large enough effect in the repeat runs; inconclusive = weak or mixed curves; inactive = no such curve, though single readings can be large; an effect the other way counts as inactive or inconclusive.

What was measured:
[1] = molecular target: Cytochrome P450 2D6 (Homo sapiens) (UniProt P10635); assay: Cytochrome P450 family 2 subfamily D member 6 (CYP2D6) small molecule antagonists: luciferase biochemical (cell-free) qHTS assay (AID 1645840); note: nearly all actives have a fitted effect of over 55% in size
Outline: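 P450-Glo CYP2D6 system: proluciferin substrate converted by enzyme to luciferin, read by luminescence proportional to activity. Enzyme-substrate mix with compound 10 min at room temperature, then NADPH regeneration 1 h before detection reagent.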

[2] = molecular target: Cytochrome P450 2C9 (Homo sapiens) (UniProt P11712); assay: Cytochrome P450 family 2 subfamily C member 9 (CYP2C9) small molecule antagonists: luciferase biochemical (cell-free) qHTS assay (AID 1645842); note: nearly all actives have a fitted effect of over 55% in size
Outline: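 P450-Glo CYP2C9 system: proluciferin substrate with enzyme in mix containing 0.4% BSA, 10 min at room temperature, then NADPH regeneration solution added and incubated 1 h at 37C. Detection reagent stopped reaction; luminescence read after 20 min as RLU.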

[3] = Primary qHTS for inhibitors of nuclear receptor binding SET domain protein 2 (NSD2) in an isogenic RCH-ACV NSD2 p.E1099K mutant (9B) (AID 1645876; active = well fitted curve in the direction sought with a large enough effect; an effect the other way counts as inactive or inconclusive; note: nearly all actives have a fitted effect of over 70% in size)
[4] = Primary qHTS for inhibitors of nuclear receptor binding SET domain protein 2 (NSD2) in an RCH-ACV wild type WT cells (2C) (AID 1645877; active = well fitted curve in the direction sought with a large enough effect; an effect the other way counts as inactive or inconclusive; note: nearly all actives have a fitted effect of over 70% in size)
Potency is the fitted concentration of half-maximal effect.

Sequence of Cytochrome P450 2D6 (Homo sapiens) (P10635 whole entry, looked up): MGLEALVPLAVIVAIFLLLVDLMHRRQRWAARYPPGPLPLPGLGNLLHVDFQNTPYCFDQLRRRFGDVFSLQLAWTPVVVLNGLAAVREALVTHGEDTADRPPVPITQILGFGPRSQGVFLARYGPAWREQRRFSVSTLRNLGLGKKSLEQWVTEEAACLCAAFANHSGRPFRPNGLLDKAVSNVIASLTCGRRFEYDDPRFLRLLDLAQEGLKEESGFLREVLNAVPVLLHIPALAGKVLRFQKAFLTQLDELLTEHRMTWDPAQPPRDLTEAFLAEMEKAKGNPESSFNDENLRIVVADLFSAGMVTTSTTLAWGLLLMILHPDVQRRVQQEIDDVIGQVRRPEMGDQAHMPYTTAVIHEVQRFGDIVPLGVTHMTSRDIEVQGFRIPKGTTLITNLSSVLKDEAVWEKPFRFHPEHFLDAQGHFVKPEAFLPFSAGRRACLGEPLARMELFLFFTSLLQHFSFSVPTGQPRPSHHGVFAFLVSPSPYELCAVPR
Sequence of Cytochrome P450 2C9 (Homo sapiens) (P11712 whole entry, looked up): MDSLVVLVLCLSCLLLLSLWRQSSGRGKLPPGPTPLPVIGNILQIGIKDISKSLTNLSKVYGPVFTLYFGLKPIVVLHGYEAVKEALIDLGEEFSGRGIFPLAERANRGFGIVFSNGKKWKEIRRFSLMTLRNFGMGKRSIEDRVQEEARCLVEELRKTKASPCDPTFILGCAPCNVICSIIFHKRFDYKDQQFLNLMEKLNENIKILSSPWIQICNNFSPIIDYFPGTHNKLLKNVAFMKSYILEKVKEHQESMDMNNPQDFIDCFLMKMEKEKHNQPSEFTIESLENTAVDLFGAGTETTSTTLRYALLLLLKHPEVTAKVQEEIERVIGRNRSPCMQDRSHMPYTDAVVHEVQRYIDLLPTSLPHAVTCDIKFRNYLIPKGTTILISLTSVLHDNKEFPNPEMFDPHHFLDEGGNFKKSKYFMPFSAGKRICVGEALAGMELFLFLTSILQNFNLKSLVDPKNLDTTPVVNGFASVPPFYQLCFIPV

SMILES	Potency [1]	Potency [2]	Potency [3]	Potency [4]
CCOC(=O)C(=O)c1csc(NC=O)n1	19.5 µM (active)	inactive	inactive	inactive
CC(C)NC(=O)c1ccc(C=O)cc1	inactive	inactive	inactive	inactive
NS(=O)(=O)c1ccc(N2CCCCS2(=O)=O)cc1	inactive	inactive	inactive	inactive
O=c1[nH]c2ccccc2c(=O)n1CCCl	inactive	inactive	inactive	inactive
CCC1(c2cnc[nH]2)Cc2ccccc2C1	0.309 µM (active)	0.871 µM (active)	inactive	–
O=[N+]([O-])c1ccc(O)c2ncccc12	inactive	inactive	1.88 µM (active) and 6.61 µM (active)	841 nM (active) and 6.61 µM (active)
COC(=O)c1cc(Cl)ccc1OC	inactive	inactive	inactive	–
N#C/C(=C1/SC[C@@H](c2ccc(Cl)cc2Cl)S1)n1ccnc1	0.0871 µM (active)	0.436 µM (active)	13.3 µM (active)	11.9 µM (active)
CCCc1c2oc(C(=O)O)cc(=O)c2cc2c(=O)cc(C(=O)O)n(CC)c12	inactive	inactive	inactive	inactive
O=C(COCCOCCOCC(=O)Nc1c(I)cc(I)c(C(=O)O)c1I)Nc1c(I)cc(I)c(C(=O)O)c1I	inactive	inactive	inactive	inactive
CC[N+](CC)(CC)CCOC(=O)C(C1CCCC1)C1CCCC1	3.09 µM (active)	inactive	21.1 µM (active)	–
O=C(c1ccco1)N1CCNCC1	inactive	inactive	inactive	inactive
CCOC(=O)c1ccc(O)c(O)c1	inactive	inactive	9.44 µM (active)	13.3 µM (active)
CCCCN(CCN(CCCC)C(=O)N1CCOCC1)C(=O)N1CCOCC1	inactive	inactive	inactive	inactive
Cc1cc(O)c(C)c(C)c1O	inactive	inactive	inactive	inactive
NS(=O)(=O)c1cc2c(cc1Cl)CN(C1CCCCC1)C2=O	inactive	inactive	inactive	–
CCCCOC(=O)CCCCCCCCC(=O)OCCCC	inactive	19 µM (active)	inactive	inactive
CC(=O)N[C@@H](CCC(N)=O)C(=O)O	inactive	inactive	inactive	inactive
COc1cc(C(=O)OC(COCCC(C)C)CN2CCOCC2)cc(OC)c1OC (configuration not stated)	inactive	2.19 µM (active)	inactive	inactive
O=C(Nc1ccc(Cl)cc1)Nc1ccc(Cl)c(Cl)c1	inactive	4.36 µM (active)	6.68 µM (active)	6.68 µM (active)
CCN(CC)CCN	inactive	inactive	inactive	inactive
COc1ccc(/C(C)=C/C(=O)O)c(OC)c1	inactive	inactive	inactive	inactive
COC(=O)c1cc(S(N)(=O)=O)ccc1OC	inactive	inactive	inactive	inactive
COc1ccc2c(c1)CCCC2=O	inactive	inactive	inactive	inactive
Fc1ccc(C(c2ccc(F)cc2)N2CCNCC2)cc1	7.76 µM (active)	inactive	inactive	inactive
OC[C@]1(O)OC[C@@H](O)[C@H](O)[C@@H]1O	inactive	inactive	inactive	inactive
CCOC(=O)N1CCC(Nc2ccc(Cl)cc2N)CC1	7.76 µM (active)	8.71 µM (active)	13.3 µM (active)	11.9 µM (active)
CCN(CC)CC(=O)Nc1c(C)cccc1C(=O)OC	inactive	inactive	inactive	inactive
CC(C)(C)C1CCC(CC2=C(O)c3ccccc3C(=O)C2=O)CC1 (configuration not stated)	inactive	3.89 µM (active)	7.5 µM (active)	9.44 µM (active)
